Where “and” joins values, the source holds several entries; their conditions need not be identical. Equal values may be shown once. The campaign covered roughly 5,500 compounds. About 2,000 (36%) were called active. Roughly 18% stayed inconclusive and do not appear here. No stated cut-off is given here; in the data, active means normalized growth mostly below about 0.91 (no sharp cut-off); inconclusive means no clear call, values can overlap the other calls; inactive means mostly above about 0.92. The list shows a part of the results.
Experiment: chemical genetic growth profiling, strain panel (AID 1159580);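 further: tested at 20 µM; growth read once vehicle control cultures reached saturation at 30 °C; 1 = growth at the plate median or of vehicle wells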
Conditions: S. cerevisiae deletion strains, growth OD

Measured: normalized growth

CN(C)CCC=C1c2ccccc2CCc2ccccc21
active: locus YAL021C, strain ccr4, stronger effect = lower value 0.896 | locus YAL026C, strain drs2, stronger effect = lower value 0.894 | locus YDR137W, strain rgp1, stronger effect = lower value 1.19 [resistant] | locus YER015W, strain faa2, stronger effect = lower value 0.913 | locus YHR027C, strain rpn1, stronger effect = lower value 0.864
inactive: locus YAL013W, strain DEP1, stronger effect = lower value 0.992 | locus YAL030W, strain snc1, stronger effect = lower value 0.995 | locus YAL040C, strain CLN3, stronger effect = lower value 1 | locus YBL061C, strain skt5, stronger effect = lower value 0.991 | locus YBR009C, strain hhf1, stronger effect = lower value 0.913 | locus YBR021W, strain FUR4, stronger effect = lower value 1 | locus YBR023C, strain chs3, stronger effect = lower value 0.975 | locus YBR171W, strain sec66, stronger effect = lower value 0.969 | locus YBR229C, strain ROT2, stronger effect = lower value 1 | locus YBR231C, strain swc5, stronger effect = lower value 1 | locus YBR279W, strain paf1, stronger effect = lower value 0.958 | locus YCL011C, strain gbp2, stronger effect = lower value 0.946 | locus YCL016C, strain dcc1, stronger effect = lower value 0.958 | locus YCL029C, strain bik1, stronger effect = lower value 1 | locus YCL061C, strain MRC1, stronger effect = lower value 0.993 | locus YCL069W, strain vba3, stronger effect = lower value 0.987 | locus YCR088W, strain abp1, stronger effect = lower value 0.953 | locus YDL005C, strain med2, stronger effect = lower value 0.993 | locus YDL035C, strain GPR1, stronger effect = lower value 1.02 | locus YDL040C, strain nat1, stronger effect = lower value 0.989 | locus YDL074C, strain BRE1, stronger effect = lower value 0.999 | locus YDL101C, strain DUN1, stronger effect = lower value 1.01 | locus YDL134C, strain PPH21, stronger effect = lower value 0.998 | locus YDL185W, strain tfp1, stronger effect = lower value 1 | locus YDL192W, strain arf1, stronger effect = lower value 0.996 | locus YDR001C, strain nth1, stronger effect = lower value 0.963 | locus YDR069C, strain doa4, stronger effect = lower value 0.955 | locus YDR101C, strain arx1, stronger effect = lower value 0.995 | locus YDR159W, strain sac3, stronger effect = lower value 0.962 | locus YDR162C, strain NBP2, stronger effect = lower value 1.02 | locus YDR195W, strain ref2 1.07 | locus YDR297W, strain sur2, stronger effect = lower value 0.975 | locus YDR318W, strain mcm21, stronger effect = lower value 1 | locus YDR334W, strain swr1, stronger effect = lower value 0.98 | locus YDR335W, strain msn5, stronger effect = lower value 0.973 | locus YDR363W, strain ESC2, stronger effect = lower value 1 | locus YDR388W, stronger effect = lower value 1 | locus YDR392W, strain spt3, stronger effect = lower value 0.922 | locus YDR502C, strain sam2, stronger effect = lower value 0.992 | locus YEL003W, strain gim4, stronger effect = lower value 0.978 | locus YEL037C, strain rad23, stronger effect = lower value 0.984 | locus YEL061C, strain CIN8 (second series), stronger effect = lower value 0.988 | locus YEL061C, strain CIN8, stronger effect = lower value 1.01 | locus YER002W, strain NOP16, stronger effect = lower value 1.01 | locus YER016W, strain bim1, stronger effect = lower value 0.951 | locus YER110C, stronger effect = lower value 1 | locus YER111C, strain swi4, stronger effect = lower value 0.97 | locus YER155C, strain BEM2 (second series), stronger effect = lower value 1 | locus YER155C, strain BEM2, stronger effect = lower value 1 | locus YER167W, strain BCK2, stronger effect = lower value 1.01 | locus YFR010W, strain ubp6, stronger effect = lower value 0.94 | locus YGL078C, strain dbp3, stronger effect = lower value 0.986 | locus YGL086W, strain mad1, stronger effect = lower value 1 | locus YGL167C, strain pmr1, stronger effect = lower value 0.995 | locus YGL173C, strain kem1, stronger effect = lower value 0.966 | locus YGL227W, strain vid30, stronger effect = lower value 0.994 | locus YGL240W, strain doc1, stronger effect = lower value 0.999 | locus YGL248W, strain PDE1, stronger effect = lower value 1.01 | locus YGL253W, strain hxk2, stronger effect = lower value 0.953 | locus YGR078C, strain PAC10, stronger effect = lower value 1 | locus YGR135W, strain pre9, stronger effect = lower value 0.994 | locus YGR229C, strain SMI1, stronger effect = lower value 0.975 | locus YGR252W, strain gcn5, stronger effect = lower value 0.944 | locus YHR013C, strain ard1, stronger effect = lower value 0.875 | locus YHR030C, strain SLT2, stronger effect = lower value 1.01 and 1.08 | locus YHR079C, strain IRE1 (second series), stronger effect = lower value 0.994 | locus YHR079C, strain IRE1, stronger effect = lower value 1.05 | locus YHR094C, strain hxt1, stronger effect = lower value 0.992 | locus YHR129C, strain ARP1, stronger effect = lower value 1.01 | locus YHR142W, strain chs7, stronger effect = lower value 0.919 | locus YHR200W, strain rpn10, stronger effect = lower value 0.995 | locus YIL066C, strain RNR3, stronger effect = lower value 1.02 | locus YIL073C, strain SPO22, stronger effect = lower value 1.05 | locus YIL125W, strain kgd1, stronger effect = lower value 0.997 | locus YIR030C, strain dcg1, stronger effect = lower value 0.992 | locus YJL092W, strain hpr5, stronger effect = lower value 0.979 | locus YJL095W, strain BCK1 (second series), stronger effect = lower value 0.978 | locus YJL095W, strain BCK1, stronger effect = lower value 1.01 and 1.05 | locus YJL115W, strain asf1, stronger effect = lower value 0.974 | locus YJL129C, strain trk1, stronger effect = lower value 1.01 | locus YJL134W, strain LCB3, stronger effect = lower value 1.01 | locus YJL154C, strain vps35, stronger effect = lower value 0.975 | locus YJL164C, strain tpk1, stronger effect = lower value 0.974 | locus YJL166W, strain qcr8, stronger effect = lower value 0.988 | locus YJL168C, strain set2, stronger effect = lower value 1.01 | locus YJL187C, strain SWE1 (second series), stronger effect = lower value 1.01 | locus YJL187C, strain SWE1, stronger effect = lower value 0.985 | locus YJR043C, strain POL32, stronger effect = lower value 1.01
